Assay results from PubChem BioAssay AID743279 (National Center for Advancing Translational Sciences (NCATS), 2014).
About 17,000 (4.7%) of roughly 360,000 compounds were called active. Another 5% or so got no clear call; they are omitted. The entries come from a sample that favours actives as a whole. Unmarked numbers belong to inactive results. Cut-off read from the data, not from the text of the source: active = activity change below about -50%; inconclusive = mostly about -30% to -49%; inactive = weaker than that.

Test: qHTS for Inhibitors of Inflammasome Signaling: IL-1-beta AlphaLISA Primary Screen
Details: THP-1 LPS/ATP IL-1B secretion, 16 h; at 57.5 µM, hits give low values
Outline: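 Secreted IL-1B measured by AlphaLISA bead assay after 16 h compound exposure of THP-1 cells; compounds (final up to 57.5 uM) added 1 h before LPS (250 ng/mL) and ATP (1.25 mM) stimulation; lower signal means less secretion.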
% is set by controls: 0 for no effect and ±100 for the full control effect.

Q: With `Cc1cc(C)n(-c2ccc(C(=O)O)cc2[N+](=O)[O-])n1` as the molecule, how does the activity change read?
A: The activity change was 40.6%.

Q: For `COc1ccc(Cl)cc1C(=O)NNC(=O)c1nc2nc(C)cc(C)n2n1`, which activity change is on record?
A: Its activity change is 27%.

Q: Which activity change does the source give for `COc1ccc(C(=O)/C=C/c2ccc(OC3CSC3)cc2)cc1` here?
A: Its activity change is -99.6% (active).

Q: Which activity change does the source give for `Cc1ccc2c(c1)C1CN(C)CCC1N2C(=O)c1ccccc1NS(=O)(=O)c1ccc(F)cc1C` (centres undefined) here?
A: Its activity change is 5.7%.

Q: With `O=c1oc2c(CN3CCCCC3)c(O)ccc2c2c1CCCCC2` as the molecule, how does the activity change read?
A: Its activity change is 11%.

Q: With `COc1ccc(CSc2nnnn2-c2ccc(C(=O)O)cc2)cc1` as the molecule, how does the activity change read?
A: The activity change was -2.8%.

Q: With `CCCc1c(C)nc2scc(-c3ccc(Cl)cc3)n2c1=O` as the molecule, how does the activity change read?
A: Its activity change is 26.4%.

Q: Which activity change does the source give for `CC(=O)Nc1ccccc1OC(C)C(=O)N1CCC(C)CC1` (centres undefined) here?
A: The activity change was 26.5%.

Q: Which activity change does the source give for `CCN(CC)c1ccc(C(=O)N/N=C(\C)c2cccc(OC)c2)cc1` here?
A: The activity change was 96.6%.

Q: For `O=C(c1ccc(OC2CCN(Cc3ccccn3)CC2)cc1)N1CCCCCC1`, which activity change is on record?
A: The activity change was 2.11%.

Q: For `CCn1cc(CN2CCC(n3nccc3NC(=O)CCCc3ccccc3)CC2)c(C)n1`, which activity change is on record?
A: The activity change was 40%.

Q: Which activity change does the source give for `CCCCCCCCCCOC(=O)Cn1c(COc2ccc(C)cc2)[n+](C)c2ccccc21` here?
A: Its activity change is -90.4% (active).

Q: Which activity change does the source give for `Cc1noc(C)c1NC(=O)N(C)C[C@@H]1Oc2cc(Br)ccc2S(=O)(=O)N([C@@H](C)CO)C[C@H]1C` here?
A: Its activity change is -11.1%.

Q: With `Cc1noc(C)c1S(=O)(=O)N(C)C[C@H]1OCCCC[C@@H](C)Oc2ccc(NC(=O)CCCN(C)C)cc2C(=O)N([C@H](C)CO)C[C@@H]1C` as the molecule, how does the activity change read?
A: Its activity change is 19.6%.

Q: With `COc1ccc(CCNS(=O)(=O)c2cccc([N+](=O)[O-])c2)cc1` as the molecule, how does the activity change read?
A: The activity change was -12.5%.

Q: Which activity change does the source give for `Cc1cc2oc(=O)cc(CN(C)Cc3ccccc3)c2cc1Cl` here?
A: The activity change was -8.49%.

Q: Which activity change does the source give for `Cc1ccc(-c2csc(C(C#N)=C(O)CN3CCN(C(=O)c4ccco4)CC3)n2)cc1` here?
A: The activity change was -7.72%.

Q: With `Cn1cc(CCC(=O)NCc2ccc3c(c2)OCO3)c2ccccc21` as the molecule, how does the activity change read?
A: Its activity change is 0%.

Q: Which activity change does the source give for `O=C(CN1CCCCCC1)Nc1ccc(S(=O)(=O)N2CCCCC2)cc1` here?
A: Its activity change is -59.2% (active).

Q: For `COc1ccc(CCNc2cc(N3CCN(C(=O)c4ccccc4OC)CC3)ccc2[N+](=O)[O-])cc1OC`, which activity change is on record?
A: The activity change was 42.9%.

Q: With `CCc1nc2c(OCc3ccccc3)cccn2c1N(C)C(=O)c1ccco1` as the molecule, how does the activity change read?
A: The activity change was -17.3%.

Q: Which activity change does the source give for `COc1ccc(/C=C(\NC(=O)c2ccc(OC)c(OC)c2)C(=O)NCCc2c[nH]c3ccccc23)cc1` here?
A: Its activity change is -11.1%.

Q: With `CC(=O)NCCc1ccc(S(=O)(=O)N(C)C2CCS(=O)(=O)C2)cc1` (centres undefined) as the molecule, how does the activity change read?
A: Its activity change is 0%.

Q: Which activity change does the source give for `Cc1ccc(Nc2nc(-c3ccc(O)cc3O)cs2)nc1` here?
A: The activity change was -66.7% (active).

Q: For `COc1ccc(-c2c(C#Cc3ccccc3)c3ccccc3n2C)cc1`, which activity change is on record?
A: The activity change was -16.3%.

Q: Which activity change does the source give for `Cc1cccc(NC(=O)c2nc[nH]c2C(=O)NCC(=O)OCc2ccccc2)c1` here?
A: The activity change was 5.22%.

Q: With `CC(C)c1cc(C(N)=O)c(NC(=O)c2cccc(COc3ccc(Br)cc3)c2)s1` as the molecule, how does the activity change read?
A: The activity change was -75.7% (active).

Q: Which activity change does the source give for `O=C(NCc1cccnc1)c1cc(S(=O)(=O)N2CCOCC2)c(Cl)cc1Cl` here?
A: The activity change was 16.2%.

Q: Which activity change does the source give for `c1ccc2c(NC3C4CC5CC(C4)CC3C5)nc(N3CCOCC3)nc2c1` (centres undefined) here?
A: Its activity change is -79.7% (active).

Q: With `COc1cccc(/C(C)=N/Nc2ncc(Cl)cc2Cl)c1` as the molecule, how does the activity change read?
A: The activity change was -80.6% (active).

Q: For `COc1ccc(-c2nc(N)ncc2-c2ccc(Cl)cc2)c(O)c1`, which activity change is on record?
A: Its activity change is -11.3%.

Q: With `C[C@@]12C(=O)N(c3cccc(Br)c3)C(=O)N1[C@H](c1ccc(Cl)cc1)[C@@H]1C(=O)N(C3CCCCC3)C(=O)[C@@H]12` as the molecule, how does the activity change read?
A: The activity change was -60.3% (active).

Q: For `CCc1nc(N2CCN(C(C)=O)CC2)c2c3c(sc2n1)CCCC3`, which activity change is on record?
A: The activity change was -1.89%.

Q: Which activity change does the source give for `O=[N+]([O-])c1cccc(S(=O)(=O)NCc2ccccn2)c1` here?
A: Its activity change is 11.4%.

Q: With `Cc1cc(C)n2nc(SCC(=O)NC(=O)NCc3ccco3)nc2n1` as the molecule, how does the activity change read?
A: Its activity change is 34.3%.

Q: Which activity change does the source give for `CCc1nc2c(=O)[nH]cnc2o1` here?
A: The activity change was -0.15%.

Q: For `CC1CCN(C(=O)c2ccc(CSc3ccc(Cl)cc3)cc2)CC1`, which activity change is on record?
A: Its activity change is -51.2% (active).

Q: For `Cc1ccc(SCC(=O)N2CCN(c3ccc(F)cc3)CC2)cc1`, which activity change is on record?
A: Its activity change is -12.4%.

Q: For `Cn1nc(N)c2ncc(C(Cl)(Cl)Cl)nc21`, which activity change is on record?
A: Its activity change is -5.29%.

Q: Which activity change does the source give for `O=C(Nc1ccc(C(=O)O)cc1)/C(=C\c1ccccc1)NC(=O)c1ccc(Br)cc1` here?
A: The activity change was -0.689%.

Q: Which activity change does the source give for `Cc1cc(C)cc(OCC(=O)O/N=C(\N)Cc2ccc([N+](=O)[O-])cc2)c1` here?
A: The activity change was -24.7%.

Q: For `C=CCC1(CC=C)CCCN1C(=O)c1cc(COc2ccc(-n3cncn3)cc2)on1`, which activity change is on record?
A: Its activity change is -59.7% (active).

Q: With `Cc1ccc(C)c(NC(=O)c2cc(-c3cc(C)cc(C)c3O)n[nH]2)c1` as the molecule, how does the activity change read?
A: The activity change was -93.5% (active).

Q: For `CC1(C)C(=O)CCC2(C)C1=CCC1C2C(=O)CC2(C)C1CCC2(O)C(=O)CO` (centres undefined), which activity change is on record?
A: Its activity change is 15.3%.

Q: With `Cc1cc(Cl)ccc1C(=O)C1CCCN(C(=O)c2ccc3c(c2)OCO3)C1` (centres undefined) as the molecule, how does the activity change read?
A: Its activity change is -15.9%.

Q: For `Cc1cccc(C(=O)NC(=S)N(C)C2CCCCC2)c1`, which activity change is on record?
A: Its activity change is -1.28%.

Q: With `O=C(C(=O)N1CCC(c2ccccc2)CC1)c1ccccc1` as the molecule, how does the activity change read?
A: Its activity change is 27.9%.

Q: For `O=C(c1cc2ccccc2o1)N1CCN(c2cccc(C(F)(F)F)c2)CC1`, which activity change is on record?
A: Its activity change is “inactive”.

Q: With `CCOc1ccccc1-c1cc(C(=O)N/N=C(\C)c2cccnc2)c2ccccc2n1` as the molecule, how does the activity change read?
A: The activity change was 6.38%.

Q: Which activity change does the source give for `CCOC(=O)N1C(=O)C[C@](Sc2ccc(C)cc2)(C(=O)OC)[C@H]1c1ccccc1` here?
A: Its activity change is -13.1%.

Q: For `O=C(c1c(F)cccc1Cl)N1CCN(c2ccccn2)CC1`, which activity change is on record?
A: The activity change was -9.43%.

Q: For `CNC(=O)c1csc(-c2ccccc2)n1`, which activity change is on record?
A: Its activity change is -4.77%.

Q: For `CC1(C(=O)Nc2ccc3c(c2)OCCO3)CSCC(=O)N1CCOc1ccccc1` (centres undefined), which activity change is on record?
A: The activity change was -3.47%.

Q: For `COc1ccc(-c2[nH][nH]c(=O)c2NC(=O)c2ccc([N+](=O)[O-])cc2)cc1`, which activity change is on record?
A: Its activity change is 16%.

Q: Which activity change does the source give for `COc1ccc(/C=C(\C#N)C(=O)NCCCn2ccnc2)cc1` here?
A: Its activity change is -1.26%.

Q: Which activity change does the source give for `CCOC(=O)c1cnn(Cc2ccccc2Cl)c1N` here?
A: The activity change was 0.436%.

Q: For `COc1ccc(CN2C(=O)C(CC(=O)NC3CCCCC3)CC(C(=O)N3CCOCC3)=C2C)cc1` (centres undefined), which activity change is on record?
A: The activity change was -7.47%.

Q: Which activity change does the source give for `CC1(C(=O)Nc2cccc3c2CCCC3)CCN1C(=O)C1(c2ccccc2)CC1` (centres undefined) here?
A: Its activity change is 2.24%.

Q: With `COc1ccc(-c2ccc3c(c2)C2CC3CCN2CCC#N)cc1` (centres undefined) as the molecule, how does the activity change read?
A: Its activity change is 12.2%.
